High-throughput results (PubChem BioAssay)
An excerpt weighted towards active compounds, which were near 6.7% of everything screened.
BoNT F protease: BoNT/F light chain protease inhibitors, primary screen, biochemical, flow cytometry, MLPCN library. inhibition, % at 10 µM. 0.22% of 360,000 active. Botulinum neurotoxin type F light chain protease (Clostridium botulinum). AID 588497, 2011. Multiplex microsphere protease cleavage assay; in the data active means inhibition above about 35%, passing the limit was not always enough; inconclusive means no clear call, values can overlap the other calls; further: plate controls were buffer without enzyme for full effect and enzyme alone for no effect
Anthrax LF inh2: Bacillus anthracis LF protease inhibitors, primary screen, biochemical, multiplex microsphere, MLPCN library. 0.12% of 360,000 active. Lethal factor (Bacillus anthracis), P15917. multiplex microsphere protease cleavage assay. AID 588501, 2011. inhibition, % at 10 µM; in the data active means inhibition above about 30%; inconclusive means no clear call, values can overlap the other calls; further: plate controls were buffer without enzyme for full effect and enzyme alone for no effect
Mtb FBA inh: Mtb FBA enzyme inhibitors, primary screen, biochemical, fluorescence, strain H37Rv; Fructose-bisphosphate aldolase (Mycobacterium tuberculosis (strain ATCC 25618 / H37Rv)), …; inhibition, % at 1 µM; 2.3% of 360,000 active; purified M. tuberculosis FBA, fluorescence read-out;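 further: 0% = vehicle and 100% = reference inhibitor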
Target sequence (P9WQA3 whole entry, looked up): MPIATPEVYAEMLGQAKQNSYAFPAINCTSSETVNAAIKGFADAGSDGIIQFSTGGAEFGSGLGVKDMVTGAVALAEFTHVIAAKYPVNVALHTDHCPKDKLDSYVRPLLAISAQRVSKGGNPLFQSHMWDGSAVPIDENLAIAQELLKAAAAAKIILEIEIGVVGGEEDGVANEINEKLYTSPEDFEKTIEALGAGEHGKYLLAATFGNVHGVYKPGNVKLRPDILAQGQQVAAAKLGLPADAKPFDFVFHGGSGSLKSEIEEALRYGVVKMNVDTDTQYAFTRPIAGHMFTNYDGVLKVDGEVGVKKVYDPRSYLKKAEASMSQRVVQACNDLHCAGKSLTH
BoNT A protease: BoNT/A light chain protease inhibitors, primary screen, biochemical, flow cytometry, MLPCN library; Botulinum neurotoxin type A light chain protease (Clostridium botulinum A str. ATCC 3502); 0.17% of 360,000 active; inhibition, % at 10 µM; multiplex microsphere protease substrate cleavage; in the data active means inhibition above about 30%; inconclusive means no clear call, values can overlap the other calls; further: plate controls were buffer without enzyme for full effect and enzyme alone for no effect
GDH-TPI counter-1: GDH-TPI coupling enzyme inhibitors, primary screen, artefact control for M. tuberculosis FBA inhibitor project, biochemical, absorbance, full deck. GDH-TPI coupled enzyme counterscreen, NADH absorbance. inhibition, % at 4.8 µM. AID 588335, 2011. 1.2% of 360,000 active; in the data active means inhibition above about 30%;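 further: 0% = DMSO wells and 100% = wells lacking the enzyme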
Autofluor counter: flagged as autofluorescent in microsphere protease counterscreen | compound autofluorescence counterscreen, microsphere flow cytometry; active compounds read high | fluorescence intensity (test concentration not listed) | 3.1% of 360,000 active | AID 624483; in the data active means fluorescence intensity above about 16000; inconclusive means no clear call, values can overlap the other calls
Mtb FBA inh conf: M. tuberculosis aldolase blockers, biochemical, fluorescence, strain H37Rv, confirmation; shares compounds with Mtb FBA inh; purified M. tuberculosis FBA, fluorescence read-out; inhibition, % at 1 µM; 78% of 5,600 active; AID 651616, 2012;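 further: 0% = vehicle wells and 100% = reference inhibitor wells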
GDH-TPI counter-2: GDH-TPI coupling enzyme inhibitors, artefact control for M. tuberculosis FBA inhibitor project, biochemical, fluorescence, high throughput. shares compounds with Mtb FBA inh. GDH-TPI coupled enzyme counterscreen. inhibition, % at 1 µM. 81% of 5,600 active; in the data active means inhibition above about 10%
GDH-TPI DR: GDH-TPI coupling enzyme inhibitors, dose response, artefact control for M. tuberculosis FBA inhibitor project, biochemical, fluorescence, IC50; IC50, µM; shares compounds with Mtb FBA inh; 79% of 170 active; AID 652145, 2013; GDH-TPI coupled enzyme assay, artifact counterscreen; call rule not given here
The depositor's hits bear a star; ? = inconclusive; . = no result shown; + = active, no number. Unless noted, no stated cut-off is given here; in the data, active means inhibition above about 27%; inactive means the rest.

SMILES | BoNT F protease | Anthrax LF inh2 | Mtb FBA inh | BoNT A protease | GDH-TPI counter-1 | Autofluor counter | Mtb FBA inh conf | GDH-TPI counter-2 | others
C=C(C)Cn1c(CCNC(=O)c2ccco2)nc2ccccc21 | -6.4 | -7.9 | 0.7 | -3.8 | -3.7 | 3118 | . | .
Cc1ccc(C2=NNC(c3cccc(F)c3)S2)cc1 (stereo unspecified) | -3.7 | -1.4 | 4.2 | -0.3 | -0.6 | 4598 | . | .
Cc1ccc(O)c(Nc2c3ccccc3nc3ccccc23)c1 | -9.0 | -6.0 | 99.2* | -0.7 | 3.8 | 2972 | + | +
Cc1ccc(NC(=O)c2ncn[nH]2)cc1 | -1.0 | -0.1 | -2.2 | 0.1 | 3.5 | 2425 | . | .
CCN(CC)CCN1C(=O)c2ccccc2NC1c1cc(OC)c(OC)c(OC)c1 (stereo unspecified) | -3.2 | -7.1 | 107.0* | 0.2 | 9.3 | 9041 | + | +
COc1ccccc1-c1c(C)oc2cc(OC(=O)c3ccco3)ccc2c1=O | -3.7 | 0.5 | 36.0* | ? | 0.6 | 20703* | 15.0 | 1.4 | GDH-TPI DR=4.51*
Cc1cccn2c(=O)c(/C=C(\C#N)C(=O)NC3CCS(=O)(=O)C3)c(Oc3ccccc3Cl)nc12 (stereo unspecified) | 4.8 | 2.3 | 18.0 | 1.8 | 6.8 | 4203 | . | .
CCCCOc1ncnc2c1[nH]c1ccc(F)cc12 | -4.5 | 6.0 | 32.5* | -0.6 | -1.9 | 4398 | 189.5* | 159.9*
CC(C)Cn1cc(C(=O)NCc2cccs2)c2c3ccccc3n(C)c2c1=O | 6.8 | -10.0 | 33.8* | 8.5 | 14.1 | 14097 | 191.8* | 143.9*
CCn1nc2cc(C(=O)NCC34CC5CC(CC(C5)C3)C4)ccc2c1OC | -8.4 | 2.0 | 27.8* | -0.4 | 11.2 | 4311 | 14.1 | -5.4 | GDH-TPI DR=4*
N#Cc1c(C(F)(F)F)cc(-c2ccco2)nc1SCc1ccccn1 | 4.8 | 4.9 | 18.6 | 8.8 | 12.7 | 10163 | . | .
O=C1C=CC(=O)N1c1ccc(-c2nc3ccccc3o2)cc1 | 3.1 | -3.2 | 65.2* | 0.1 | 20.0 | 3452 | -2.9 | -5.2
COc1ccc(-c2nc3c(c(=O)[nH]c(=O)n3Cc3ccccc3)n2CCO)cc1 | -3.4 | -0.2 | 38.9* | -0.8 | -3.1 | 6164 | 170.2* | 142.9*
COC(=O)c1ccc(C(=O)OC)c(NC(=S)N2CCN(C)CC2)c1 | -4.8 | -6.2 | 33.4* | -0.2 | 8.5 | 3978 | 198.4* | 174.2*
CC(C)c1cc(C(=O)NC2CCCc3c2cnn3-c2ccccc2F)no1 (stereo unspecified) | -2.1 | 1.2 | -0.3 | -2.0 | -2.2 | 5035 | . | .
COCCNc1nnc(SCC(=O)Nc2cc(C)on2)s1 | -4.7 | 1.0 | -0.6 | -0.7 | 3.5 | 3495 | . | .
CCN(CC(=O)Nc1ccc(OC)cc1)C(=O)C1CC(=O)N(Cc2ccccc2)C1 (stereo unspecified) | 2.4 | -1.9 | 1.6 | 0.6 | -3.6 | 3488 | . | .
O=C(c1ccc(OCC2CCCO2)cc1)N1CCN(c2ccccc2)CC1 (stereo unspecified) | 4.6 | -1.6 | 0.1 | -1.1 | 14.2 | 3646 | . | .
CSc1nc(N)nc(SCC(=O)c2ccccc2)c1C#N | -11.0 | -1.4 | 7.6 | -1.1 | 1.9 | 3015 | . | .
CCOC(=O)c1ccc(Oc2cc(C)nc(SC)n2)cc1 | -6.4 | ? | 1.6 | ? | -2.9 | ? | . | .
CC(=O)Nc1cc(-c2cccc(F)c2)cn2c(-c3ccc(S(C)(=O)=O)cc3)cnc12 | -5.6 | -4.6 | 70.7* | 0.2 | 12.9 | 3560 | + | +
CCCSc1nnc(NC(=O)CSc2sc3c(O)cc(=O)[nH]c3c2C#N)s1 | 2.2 | 1.4 | 92.7* | -0.4 | -3.1 | 5512 | 12.0 | -1.1 | GDH-TPI DR=>10
CC1=C(Cl)C2=NS(=O)(=O)CCN2C=C1Cl | -4.4 | 2.2 | 89.3* | -0.6 | 7.6 | 3438 | 159.4* | 116.1*
COc1ccc(OC)c(-c2cc(-c3cccnc3)nc(N)c2C#N)c1 | . | . | 0.0 | . | 28.3 | . | . | .
NS(=O)(=O)c1ccc(NC(=O)COC(=O)COc2ccc3ccccc3c2)cc1 | -1.5 | 2.4 | 42.3* | -0.1 | 5.0 | 3471 | 55.5* | 37.4*
SMILES | BoNT F protease | Anthrax LF inh2 | Mtb FBA inh | BoNT A protease | GDH-TPI counter-1 | Autofluor counter | Mtb FBA inh conf | GDH-TPI counter-2 | others
CCCCNc1nc2ccccc2nc1NS(=O)(=O)c1ccc(F)cc1 | 17.0 | -1.6 | 9.6 | 1.3 | 20.0 | 3893 | . | .
O=C(NCCCSc1ccccc1)c1cc(Cl)ccc1O | 4.3 | 0.2 | 35.6* | 2.1 | 8.6 | 5555 | 68.3* | 48.5*
CC(=O)C(C)Oc1ccc2c3c(c(=O)oc2c1)CCCC3 (stereo unspecified) | -0.4 | -0.6 | 39.8* | -0.2 | 6.2 | 4182 | + | 145.7*
O=C(N/C(=C/c1ccc(Cl)cc1)C(=O)N1CCOCC1)c1ccccc1 | 5.5 | 0.0 | 3.5 | 0.4 | -3.9 | 4065 | . | .
O=C(O)c1ccccc1NCCO | -0.8 | 2.7 | 47.5* | -0.5 | 6.6 | 4136 | 138.2* | 123.2*
CCCCOC(=O)Nc1nnc(/C=C/c2ccc(OC)cc2)s1 | -9.7 | 0.8 | 16.6 | -0.5 | 19.9 | 2067 | . | .
CC(=O)Nc1ccc(NC(=O)N2CCCCC2)cc1 | -2.5 | -2.6 | -2.3 | -0.5 | -3.2 | 3218 | . | .
O=C(CN1C(=O)NC2(CCCCCC2)C1=O)N1CCN(c2ccc(F)cc2)CC1 | -5.3 | 5.0 | -0.5 | 2.7 | -5.4 | 5204 | . | .
Cc1ccc(NC(=O)C2(C)CCN2CCc2ccccc2)cc1O (stereo unspecified) | -12.2 | -5.6 | 0.1 | -0.3 | 5.3 | 3879 | . | .
CNc1ccc(-c2ccccc2CO)cn1 | -5.7 | -6.2 | 51.4* | -0.1 | 8.8 | 4053 | 45.4* | 26.9*
COc1cccc(-c2c(-c3cc(OC)cc(OC)c3)n(C)c3ccc(-c4cccc5[nH]ccc45)cc23)c1 | -0.2 | -11.1 | 54.1* | -0.2 | 25.2 | 3528 | + | +
CCN(C(=O)COC(=O)c1cc2ccccc2cc1OC)c1c(N)n(Cc2ccccc2)c(=O)[nH]c1=O | -8.1 | -6.2 | 38.8* | 0.3 | -3.5 | 2660 | 101.9* | 69.8*
CCCCn1c(=NC(=O)c2cccnc2)c(C(=O)OCC)cc2c(=O)n3ccccc3nc21 | 7.4 | 0.7 | 55.5* | 3.8 | -11.6 | 7001 | 133.7* | 90.8*
CC1=C(C(=O)OCC2CCCO2)C(c2ccccc2OC(C)C)C2=C(CC(c3ccco3)CC2=O)N1 (stereo unspecified) | -17.5 | -5.7 | 10.2 | 0.1 | 7.6 | 2916 | . | .
